Source: PubChem BioAssay (Tox21)
Records with an inconclusive call do not appear. The source made the active and inactive calls. Unless noted, calls come from the whole dose curve; as a rule, active = well fitted curve in the direction sought with a large enough effect in the repeat runs; inconclusive = weak or mixed curves; inactive = no such curve, though single readings can be large; an effect the other way counts as inactive or inconclusive.

How the values were obtained:
[1] = qHTS assay to identify small molecule antagonists of the glucocorticoid receptor (GR) signaling pathway - cell viability counter screen (AID 720693); note: nearly all actives have a fitted effect of over 55% in size
[2] = qHTS assay for identifying genotoxic compounds that show differential cytotoxicity against isogenic chicken DT40 cell lines with known DNA damage response pathways - wild type cell line (AID 743012); note: nearly all actives have a fitted effect of over 60% in size; note: potency is the fitted concentration of half-maximal effect
Procedure, shortened: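 Cytotoxicity in repair-proficient parental chicken DT40 cells serves as the comparator for Rad54/Ku70- and Rev3-deficient lines. Cells were exposed to compounds for 40 h at 37 C/5% CO2, and ATP-based luminescence (CellTiter-Glo) measured viability.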

[3] = qHTS assay for identifying genotoxic compounds that show differential cytotoxicity against isogenic chicken DT40 cell lines with known DNA damage response pathways - Rev3 mutant cell line (AID 743014); note: nearly all actives have a fitted effect of over 55% in size; note: potency is the fitted concentration of half-maximal effect
[4] = qHTS assay for identifying genotoxic compounds that show differential cytotoxicity against isogenic chicken DT40 cell lines with known DNA damage response pathways - Rad54/Ku70 mutant cell line (AID 743015); note: nearly all actives have a fitted effect of over 60% in size; note: potency is the fitted concentration of half-maximal effect
[5] = qHTS assay to identify small molecule antagonists of the androgen receptor (AR) signaling pathway using the MDA cell line - cell viability counter screen (AID 743041; note: nearly all actives have a fitted effect of over 45% in size; note: potency is the fitted concentration of half-maximal effect)
Procedure, shortened: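 Compound exposure lasted 16 h at 37C in MDA-kb2 AR-luc cells stimulated with R1881. Protease-based CellTiter-Fluor reagent was applied for the final 30 min and fluorescence measured.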

[6] = target: Androgen receptor (Homo sapiens) (UniProt P10275); test: qHTS assay to identify small molecule antagonists of the androgen receptor (AR) signaling pathway (AID 743035; active = well fitted inhibition curve with a large enough effect in the signal ratio in the repeat runs, not every such curve was filed as active; the % refers to the signal ratio; note: potency is the fitted concentration of half-maximal effect)
Procedure, shortened: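 Steps: seed AR-UAS-bla GripTite HEK293 cells, incubate 4 h at 37C; pin in test compound, then add agonist R1881; incubate 16 h at 37C; add LiveBLAzer B/G FRET substrate, 2 h at room temperature; read fluorescence.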

[7] = target: Androgen receptor (Homo sapiens) (UniProt P10275); test: qHTS assay to identify small molecule agonists of the androgen receptor (AR) signaling pathway using the MDA cell line (AID 743040; note: nearly all actives have a fitted effect of over 20% in size; note: potency is the fitted concentration of half-maximal effect)
Procedure, shortened: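 Testing was done with the MDA-kb2 AR-luc line, a human breast carcinoma stably transfected with MMTV-luciferase containing AR and GR response elements. Cells were exposed 16 h at 37C before ONE-Glo luminescence detection.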

[8] = target: Androgen receptor (Homo sapiens) (UniProt P10275); test: qHTS assay to identify small molecule antagonists of the androgen receptor (AR) signaling pathway using the MDA cell line (AID 743042; note: nearly all actives have a fitted effect of over 55% in size; note: potency is the fitted concentration of half-maximal effect)
Procedure, shortened: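 MDA-kb2 breast carcinoma cells carrying MMTV-luciferase (AR/GR responsive) were co-treated with compounds and the agonist R1881 for 16 h at 37C. Inhibition read as ONE-Glo luminescence; CellTiter-Fluor fluorescence measured in parallel for cytotoxicity.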

[9] = target: Androgen receptor (Homo sapiens) (UniProt P10275); test: qHTS assay to identify small molecule agonists of the androgen receptor (AR) signaling pathway (AID 743036; active = well fitted activation curve with a large enough effect in the signal ratio in the repeat runs, with a control signal flat, not every such curve was filed as active; the % refers to the signal ratio; note: potency is the fitted concentration of half-maximal effect)
Procedure, shortened: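 Cell-based FRET reporter assay: HEK293 line with a UAS-beta-lactamase construct, compounds added in DMSO, 16 h exposure at 37C, then 2 h substrate step at room temperature and fluorescence intensity read.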

[10] = qHTS assay to identify small molecule antagonists of the androgen receptor (AR) signaling pathway - cell viability counter screen (AID 743033; note: nearly all actives have a fitted effect of over 45% in size; note: potency is the fitted concentration of half-maximal effect)

Measured: Potency

Sequence of Androgen receptor (Homo sapiens) (P10275 whole entry, looked up): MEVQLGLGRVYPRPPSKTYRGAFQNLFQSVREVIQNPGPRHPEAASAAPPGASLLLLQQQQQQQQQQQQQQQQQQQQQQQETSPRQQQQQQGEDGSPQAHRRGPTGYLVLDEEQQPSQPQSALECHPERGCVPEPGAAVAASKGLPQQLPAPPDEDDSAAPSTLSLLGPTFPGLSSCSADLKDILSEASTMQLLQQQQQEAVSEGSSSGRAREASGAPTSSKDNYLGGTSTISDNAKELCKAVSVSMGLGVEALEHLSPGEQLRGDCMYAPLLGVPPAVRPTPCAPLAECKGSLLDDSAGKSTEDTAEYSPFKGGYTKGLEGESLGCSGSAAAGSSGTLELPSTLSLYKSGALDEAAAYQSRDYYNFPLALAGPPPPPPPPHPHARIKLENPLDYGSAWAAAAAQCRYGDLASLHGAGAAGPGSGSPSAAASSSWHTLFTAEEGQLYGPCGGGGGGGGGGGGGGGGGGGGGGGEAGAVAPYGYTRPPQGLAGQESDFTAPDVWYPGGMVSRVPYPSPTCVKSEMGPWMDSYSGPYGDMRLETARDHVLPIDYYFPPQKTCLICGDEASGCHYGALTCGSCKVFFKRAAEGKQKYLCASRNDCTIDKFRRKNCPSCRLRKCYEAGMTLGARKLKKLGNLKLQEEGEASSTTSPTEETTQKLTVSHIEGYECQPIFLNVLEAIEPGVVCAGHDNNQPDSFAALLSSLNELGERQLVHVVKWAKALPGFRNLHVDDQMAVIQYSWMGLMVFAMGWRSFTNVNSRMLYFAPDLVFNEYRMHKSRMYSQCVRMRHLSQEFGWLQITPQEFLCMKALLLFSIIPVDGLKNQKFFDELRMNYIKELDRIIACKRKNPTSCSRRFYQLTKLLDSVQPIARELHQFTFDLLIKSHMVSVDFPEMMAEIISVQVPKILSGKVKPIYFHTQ

CS(=O)(=O)OCCCNCCCOS(C)(=O)=O
inactive: [1] | [2] | [3] | [4] | [5]

O=[N+]([O-])c1ccc(Oc2ccc(N=C=S)cc2)cc1
inactive: [1]
active: [2] 13.3 µM | [3] 23.7 µM | [4] 18.8 µM | [5] 26.6 µM

COc1ccc(C2(C#N)CCC(C(=O)O)CC2)cc1OC1CCCC1 (stereo not given)
inactive: [1] | [2] | [3] | [4] | [5]

C=C[C@]1(C)C[C@@H](OC(=O)CSC(C)(C)CNC(=O)[C@H](N)C(C)C)[C@]2(C)[C@H](C)CC[C@]3(CCC(=O)[C@H]32)[C@@H](C)[C@@H]1O
inactive: [1] | [7]
active: [2] 0.188 µM | [3] 0.335 µM | [4] 0.376 µM | [6] 23.9 µM

CCN(CC)Cc1cc(Nc2ccnc3cc(Cl)ccc23)ccc1O
active: [2] 7.17 µM | [3] 7.17 µM | [4] 8.04 µM
inactive: [1] | [7] | [8]

CN(C)CCCN1c2ccccc2C(C)(C)c2ccccc21
active: [2] 18.8 µM | [3] 26.6 µM | [4] 21.1 µM
not listed: [5] | [10]
inactive: all other assays above

NS(=O)(=O)c1cc2c(cc1Cl)NC(Cc1ccccc1)NS2(=O)=O (stereo not given)
inactive: [1] | [2] | [3] | [4] | [5]

[O]=[Bi][O][Bi]=[O]
not listed: [10]
inactive: all other assays above

CC1(C)S[C@@H]2[C@H](NC(=O)C3(N)CCCCC3)C(=O)N2[C@H]1C(=O)O
not listed: [10]
inactive: all other assays above

O=C(NOC[C@H](O)CO)c1ccc(F)c(F)c1Nc1ccc(I)cc1F
inactive: [1] | [2] | [3] | [4] | [7]

N[C@H](CC(=O)O)C(=O)O
inactive: [1] | [2] | [3] | [4] | [5]

Cc1cc(-c2ccc(N=Nc3c(S(=O)(=O)O)cc4cc(S(=O)(=O)O)cc(N)c4c3O)c(C)c2)ccc1N=Nc1c(S(=O)(=O)O)cc2cc(S(=O)(=O)O)cc(N)c2c1O
active: [2] 9.44 µM | [3] 7.5 µM | [4] 10.6 µM | [5] 13.3 µM
inactive: [1]

Nc1ccn(C[C@@H](CO)OCP(=O)(O)O)c(=O)n1
not listed: [10]
inactive: all other assays above

CCC(=O)OCC(=O)[C@@]1(OC(=O)CC)[C@@H](C)C[C@H]2[C@@H]3CCC4=CC(=O)C=C[C@]4(C)[C@@]3(F)[C@@H](O)C[C@@]21C
active: [2] 13.3 µM | [3] 29.8 µM | [4] 23.7 µM
inactive: [1] | [5]

C[C@@H](O)[C@H]1C(=O)N2C(C(=O)[O-])=C(SC3Cn4cnc[n+]4C3)[C@H](C)[C@H]12 (stereo not given in full)
inactive: [1] | [2] | [3] | [4] | [5]

NC(=S)N=Nc1ccc(NN=C(N)N)cc1
active: [2] 2.66 µM | [3] 5.96 µM | [4] 5.31 µM | [5] 26.6 µM | [8] 29.8 µM
inactive: [1] | [9] | [7]

O=C1O[C@H]2[C@H](O)[C@@H]1OC(O)[C@H]2O (stereo not given in full)
inactive: [1] | [2] | [3] | [4] | [5]

CC[N+](C)(C)Cc1ccccc1Br
not listed: [9] | [10]
inactive: all other assays above

CC[C@]1(O)CC2CN(CCc3c([nH]c4ccccc34)[C@@](C(=O)OC)(c3cc4c(cc3OC)N(C)[C@H]3[C@@](O)(C(N)=O)[C@H](O)[C@]5(CC)C=CCN6CC[C@]43[C@@H]65)C2)C1 (stereo not given in full)
inactive: [1] | [7] | [5] | [8]
active: [2] 0.0473 µM | [3] 0.0531 µM | [4] 0.0596 µM | [6] 0.213 µM

O=P(O)(O)C(O)(Cc1cnc2ccccn12)P(=O)(O)O
inactive: [1] | [2] | [3] | [4] | [5]

C[C@H](CCCC(C)(C)O)[C@H]1CC[C@H]2[C@@H]3CC=C4C[C@@H](O)CC[C@]4(C)[C@H]3CC[C@]12C
active: [2] 1.68 µM | [3] 0.211 µM | [4] 10.6 µM
inactive: [1] | [7] | [5] | [8]

O=C(O)CCC/C=C\C[C@@H]1[C@@H](/C=C/[C@@H](O)COc2cccc(C(F)(F)F)c2)[C@H](O)C[C@@H]1O
not listed: [9] | [10]
inactive: all other assays above

CN1c2c(nc(N)[nH]c2=O)NCC1CNc1ccc(C(=O)NC(CCC(=O)O)C(=O)O)cc1 (stereo not given)
not listed: [9] | [10]
inactive: all other assays above

CN(C)CC/C=C1/c2ccccc2CSc2ccccc21
active: [2] 11.4 µM | [3] 12.7 µM | [4] 12.7 µM
not listed: [6] | [10]
inactive: all other assays above

CCCCCc1ccc(C)cc1O
not listed: [6] | [10]
inactive: all other assays above

CC1(S(=O)(=O)O)CC(=O)c2ccccc2C1=O (stereo not given)
inactive: [1] | [7]
active: [2] 9.44 µM | [3] 11.9 µM | [4] 11.9 µM | [8] 29.8 µM

CCCCCCCCCCCCCCCCCCCCCC(=O)Nc1ccn([C@@H]2O[C@H](CO)[C@@H](O)[C@@H]2O)c(=O)n1
active: [2] 18.8 µM | [3] 23.7 µM | [4] 26.6 µM
not listed: [6] | [10]
inactive: all other assays above

CN(C)c1ccc(C(=C2C=CC(=[N+](C)C)C=C2)c2c(O)c(S(=O)(=O)[O-])cc3cc(S(=O)(=O)O)ccc23)cc1
active: [2] 11.9 µM | [3] 10.6 µM | [4] 13.3 µM | [8] 11.9 µM
inactive: [1] | [6] | [9] | [7]

CC(O)CN(C)C (stereo not given)
inactive: [1] | [2] | [3] | [4] | [5]

O=C(O)c1cccc(/C=C2/C[C@@H]3[C@@H](/C=C/[C@@H](O)C4CCCCC4)[C@H](O)C[C@@H]3O2)c1
not listed: [9] | [10]
inactive: all other assays above

C=C(NC(=O)C(=C)NC(=O)c1csc(C2=N[C@@H]3c4csc(n4)[C@H]4NC(=O)c5csc(n5)[C@H]([C@](C)(O)[C@@H](C)O)NC(=O)[C@H]5CSC(=N5)C(=CC)NC(=O)C([C@@H](C)O)NC(=O)c5csc(n5)[C@]3(CC2)NC(=O)[C@H](C)NC(=O)C(=C)NC(=O)[C@H](C)NC(=O)C([C@@H](C)CC)NC2C=Cc3c([C@H](C)O)cc(nc3C2O)C(=O)O[C@@H]4C)n1)C(N)=O (stereo not given in full)
inactive: [1] | [7]
active: [2] 2.54 µM | [3] 3.2 µM | [4] 4.03 µM

Cc1cc(-n2c(=O)[nH]c(=O)n(C)c2=O)ccc1Oc1ccc(S(=O)(=O)C(F)(F)F)cc1
active: [2] 26.6 µM | [3] 26.6 µM | [4] 26.6 µM
inactive: [1] | [5]

C#CCC(Cc1cnc2nc(N)nc(N)c2n1)c1ccc(C(=O)N[C@@H](CCC(=O)O)C(=O)O)cc1 (stereo not given in full)
active: [2] 0.0106 µM | [3] 0.0168 µM | [10] 169 nM
not listed: [4] | [9]
inactive: all other assays above

CCCCCCCCCCCCCCCC(=O)OCC(COC(=O)CCCCCCCCCCCCCCC)OC(=O)CCCCCCCCCCCCCCC
inactive: [1] | [2] | [3] | [4] | [5]

C[C@]12CC[C@@H]3c4ccc(OC(=O)c5ccccc5)cc4CC[C@H]3[C@@H]1CC[C@@H]2O
inactive: [1] | [10] | [5] | [8]
active: [2] 2.98 µM | [3] 9.44 µM | [9] 3.38 µM | [7] 1.33 µM

NCc1ccccc1CC(=O)N[C@@H]1C(=O)N2C(C(=O)O)=C(CSc3nnnn3CC(=O)O)CS[C@H]12
inactive: [1] | [2] | [3] | [4] | [5]

COc1ccc2cc([C@H](C)CO)ccc2c1
inactive: [1] | [2] | [3] | [4] | [5]

CNC(C)CCC=C(C)C (stereo not given)
active: [2] 23.7 µM | [3] 29.8 µM
inactive: [1] | [10] | [5]

CN[C@@H]1[C@@H](O)[C@@H](O[C@@H]2[C@@H](O)[C@H](OC3OC(CN)=CCC3N)[C@@H](N)C[C@H]2N)OC[C@]1(C)O (stereo not given in full)
inactive: [1] | [2] | [3] | [4] | [5]

CCOC(=O)COc1ccc2c(C)c(CCN(CC)CC)c(=O)oc2c1
not listed: [4]
inactive: all other assays above

CCOc1ccc(N=C(C)Nc2ccc(OCC)cc2)cc1
inactive: [1] | [5]
active: [2] 23.7 µM | [3] 23.7 µM | [4] 23.7 µM
